Measured values published in PubChem BioAssay (Tox21).
Results filed as inconclusive are left out. A call without a number means that no potency is given here. A number with no mark means an inactive call. Activity calls are given as the source filed them. Unless noted, calls follow the shape of the dose curve; as a rule, active = well fitted curve in the direction sought with a large enough effect in the repeat runs; inconclusive = weak or mixed curves; inactive = no such curve, though single readings can be large; an effect the other way counts as inactive or inconclusive.

What was measured:
[1] = molecular target: Retinoic acid receptor RXR-alpha (Homo sapiens) (UniProt P19793); test: qHTS assay to identify small molecule agonists of the RXR signaling pathway (AID 1159527; calls by dose curve; also: nearly all actives have a fitted effect of over 35% in size; also: potency is read from the fitted curve at half-maximal effect)
Method in brief: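 Read-out: beta-lactamase FRET ratio (405 nm excitation, 460 and 530 nm emission) after 2 hr substrate loading at room temperature. Cells were RXR-alpha-UAS-bla HEK 293T treated with compounds for 16 hr in 2% charcoal-stripped FBS medium.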

[2] = qHTS assay to identify small molecule agonists of the RXR signaling pathway - cell viability counter screen (AID 1159529); also: nearly all actives have a fitted effect of over 50% in size
Method in brief: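 HEK 293T RXRa-bla cells, 2% CS-FBS; 5 h settle; cpd 16 h 37 C, 5% CO2; CellTiter-Glo 30 min RT, luminescence. Tetraoctyl ammonium bromide as positive control.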

[3] = qHTS assay to identify small molecule antagonists of the retinoid acid receptor (RAR) signaling pathway - cell viability counter screen (AID 1159551); also: nearly all actives have a fitted effect of over 35% in size
Method in brief: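 Luminescent ATP quantitation (CellTiter-Glo) gave cell viability in C3RL4 cells exposed to test chemicals for 6 h at 37 C alongside 1 uM final retinol.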

[4] = qHTS assay to identify small molecule antagonists of the retinoic acid receptor (RAR) signaling pathway (AID 1159552; also: nearly all actives have a fitted effect of over 50% in size)
Method in brief: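 Cells of the C3RL4 line were seeded, incubated overnight, then dosed with compounds in DMSO followed immediately by retinol (1 uM final). Six hours later luciferase detection reagent went in; signal was measured after 30 min at RT.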

[5] = qHTS assay to identify small molecule agonists of the retinoic acid receptor (RAR) signaling pathway (AID 1159553); conditions: C3RL4 RARE luciferase reporter, agonist, 6 h; activation: at 73.3 µM (top of the series); also: potency is read from the fitted curve at half-maximal effect
Method in brief: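 Luminescence from a RARE-driven luciferase reporter in C3RL4 cells served as the read-out, measured after 30 min with detection reagent at room temperature. Compounds in DMSO were applied for 6 hr at 37 C following overnight seeding.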

[6] = qHTS assay to identify small molecule antagonists of the estrogen related receptor (ERR) signaling pathway from Tox21 library - cell viability counter screen (AID 1224834); also: nearly all actives have a fitted effect of over 30% in size; also: potency is read from the fitted curve at half-maximal effect
Method in brief: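 Fluorescence from CellTiter-Fluor gives the viability read-out, taken 30 min after reagent addition. Before that, ERR cells seeded 6 h earlier were incubated with compounds for 17.5 h at 37 C.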

[7] = qHTS assay to identify small molecule agonists of the constitutive androstane receptor (CAR) signaling pathway - cell viability counter screen (AID 1224836); also: nearly all actives have a fitted effect of over 45% in size
Method in brief: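 HepG2-CYP2B6-hCAR, 2500 cells/well, 4 h pre-incubation; cpd 15 conc + PK11195 0.75 uM final; 23 h, 37 C/5% CO2; CellTiter-Fluor, fluorescence.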

[8] = qHTS assay to identify small molecule antagonists of the constitutive androstane receptor (CAR) signaling pathway - cell viability counter screen (AID 1224837); also: nearly all actives have a fitted effect of over 45% in size
Method in brief: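 HepG2-CYP2B6-hCAR cells, 2500/well, 4 hr pre-incubation; compound titration, 15 conc.; CITCO 50 nM final; 23 hr, 37 C/5% CO2; CellTiter-Fluor, fluorescence intensity.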

[9] = molecular target: Nuclear receptor subfamily 1 group I member 3 (Homo sapiens) (UniProt Q14994); test: qHTS assay to identify small molecule antagonists of the constitutive androstane receptor (CAR) signaling pathway (AID 1224838);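 also: HepG2 cells stably expressing hCAR with CYP2B6 luciferase reporter stimulated by CITCO; nearly all actives have a fitted effect of over 40% in size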
Method in brief: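 HepG2-CYP2B6-hCAR cells; 4 h pre-incubation; cpd (15 conc) + CITCO 50 nM final; 24 h, 37 C/5% CO2; ONE-Glo, luminescence.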

[10] = molecular target: Nuclear receptor subfamily 1 group I member 3 (Homo sapiens) (UniProt Q14994); test: qHTS assay to identify small molecule agonists of the constitutive androstane receptor (CAR) signaling pathway (AID 1224839);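 also: HepG2 cells stably carrying human CAR and a CYP2B6 luciferase reporter; nearly all actives have a fitted effect of over 15% in size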
Method in brief: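 HepG2-CYP2B6-hCAR cells, 2500/well, 4 h pre-incubation; compounds 15 conc.; PK11195 0.75 uM final; 24 h, 37 C/5% CO2; ONE-Glo luciferase read.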

[11] = qHTS assay to identify small molecule antagonists of the estrogen related receptor signaling pathway with the pleiotropic PPARgamma coactivator (PGC) from Tox21 10K library - cell viability counter screen (AID 1224840; active = well fitted cell-killing curve with a large enough effect in the repeat runs, not every such curve was filed as active; also: nearly all actives have a fitted effect of over 40% in size)
Method in brief: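 PGC/ERR cells, 2,000/well; 6 h pre-incubation 37 C/5% CO2; cpd in DMSO via pin tool; 17.5 h 37 C; CellTiter-Fluor, 30 min; fluorescence.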

[12] = qHTS assay to identify small molecule antagonists of the estrogen related receptor signaling pathway with the pleiotropic PPARgamma coactivator (PGC) from Tox21 10K library (AID 1224841; call rule not given here; also: actives are mostly falling curves and most rising ones were filed inactive; nearly all actives have a fitted effect of over 50% in size)
Method in brief: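 PGC/ERR cell line, 2,000 cells/well; 6 h pre-incubation 37 C/5% CO2; compounds (DMSO) pinned in; 18 h, 37 C; One-Glo, 30 min RT; luminescence.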

[13] = qHTS assay to identify small molecule agonists of the estrogen related receptor signaling pathway with the pleiotropic PPARgamma coactivator (PGC) from Tox21 10K library (AID 1224842); also: nearly all actives have a fitted effect of over 15% in size
Method in brief: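 PGC/ERR reporter cells (NTP line) were seeded 2,000 per well, rested 6 h at 37 C/5% CO2, then pin-dosed with compounds in DMSO for 18 h at 37 C; luciferase read by One-Glo luminescence after 30 min at room temperature.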

[14] = molecular target: Thyrotropin receptor (Homo sapiens) (UniProt P16473); test: qHTS assay to identify small molecule agonists of the thyroid stimulating hormone receptor (TSHR) signaling pathway (AID 1224843; calls by dose curve; also: nearly all actives have a fitted effect of over 45% in size)
Method in brief: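 Cell line HEK293 with TSHR; density 800/well. Exposure 30 min RT. Readout HTRF cAMP (cAMP-d2/anti-cAMP-cryptate), 1 h RT before reading.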

[15] = qHTS assay to identify small molecule agonists of the hypoxia (HIF-1) signaling pathway - cell viability counter screen (AID 1224844; calls by dose curve; also: nearly all actives have a fitted effect of over 50% in size)
Method in brief: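 ME-180 HRE-bla cells, 2,000/well, 0.5% dialyzed FBS; 5 hr settle, 17 hr compound at 37C/5% CO2; CCF4-AM reporter read first, then CellTiter-Glo luminescence after 30 min RT.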

[16] = qHTS assay to identify small molecule agonists of the hypoxia (HIF-1) signaling pathway (AID 1224846; active = well fitted activation curve with a large enough effect in the signal ratio in the repeat runs, not every such curve was filed as active; the % refers to the signal ratio)
Method in brief: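 Cell line: CellSensor HRE-bla ME-180; 2,000 cells/well; 0.5% dialyzed FBS; 5 h preincubation; DMSO compound pin transfer; 17 h, 37C, 5% CO2; CCF4-AM added; bla FRET signal scored for activation.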

[17] = qHTS assay to identify small molecule agonists of H2AX - cell viability counter screen (AID 1224847; calls by dose curve; also: top concentration of the series differs between compounds; nearly all actives have a fitted effect of over 30% in size)
Method in brief: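 Cells plated first: CHO-K1, 1000 per well in 10% FBS medium, incubated overnight at 37C. Then 15-point compound titration added (final DMSO 0.76%) for 3 hr. Finally CellTiter-Glo added and luminescence read.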

[18] = qHTS assay to identify small molecule antagonists of the estrogen related receptor (ERR) signaling pathway from Tox21 library (AID 1224848); also: nearly all actives have a fitted effect of over 50% in size
Method in brief: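 Screening used an ERR reporter line supplied by NTP, exposed for 18 h at 37 C to library compounds delivered in DMSO. Signal was luciferase luminescence developed with ONE-Glo at room temperature for 30 min.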

[19] = qHTS assay to identify small molecule agonists of H2AX (AID 1224845; active = well fitted activation curve with a large enough effect in the signal ratio in the repeat runs, not every such curve was filed as active; the % refers to the signal ratio)
Method in brief: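 Wild-type CHO-K1 cells plated overnight, then exposed 3 hr at 37C to compounds at 15 concentrations (0.76% DMSO). Lysed, then HTRF anti-pH2AX(S139)-cryptate/anti-H2AX-d2 detection after 24 hr at room temperature; emissions 665 and 620 nm.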

[20] = molecular target: Luciferin 4-monooxygenase (Photinus pyralis) (UniProt P08659); test: qHTS assay to identify small molecule inhibitors of firefly luciferase (AID 1224835); also: nearly all actives have a fitted effect of over 25% in size
Method in brief: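 Quantitative HTS format; KM concentrations of both substrates. Purified P. pyralis FLuc activity quantified from luminescence images.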

Chain of Nuclear receptor subfamily 1 group I member 3 (Homo sapiens) (Q14994 whole entry, looked up): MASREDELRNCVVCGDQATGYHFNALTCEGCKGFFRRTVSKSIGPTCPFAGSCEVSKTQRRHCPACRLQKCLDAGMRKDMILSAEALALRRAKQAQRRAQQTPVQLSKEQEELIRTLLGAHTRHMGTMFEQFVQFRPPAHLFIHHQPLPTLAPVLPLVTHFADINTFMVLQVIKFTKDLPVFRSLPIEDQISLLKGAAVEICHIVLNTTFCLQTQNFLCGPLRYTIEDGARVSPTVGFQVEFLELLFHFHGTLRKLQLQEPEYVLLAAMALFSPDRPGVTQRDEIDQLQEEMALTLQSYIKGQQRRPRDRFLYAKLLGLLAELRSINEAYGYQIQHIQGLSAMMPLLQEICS
Chain of Thyrotropin receptor (Homo sapiens) (P16473 whole entry, looked up): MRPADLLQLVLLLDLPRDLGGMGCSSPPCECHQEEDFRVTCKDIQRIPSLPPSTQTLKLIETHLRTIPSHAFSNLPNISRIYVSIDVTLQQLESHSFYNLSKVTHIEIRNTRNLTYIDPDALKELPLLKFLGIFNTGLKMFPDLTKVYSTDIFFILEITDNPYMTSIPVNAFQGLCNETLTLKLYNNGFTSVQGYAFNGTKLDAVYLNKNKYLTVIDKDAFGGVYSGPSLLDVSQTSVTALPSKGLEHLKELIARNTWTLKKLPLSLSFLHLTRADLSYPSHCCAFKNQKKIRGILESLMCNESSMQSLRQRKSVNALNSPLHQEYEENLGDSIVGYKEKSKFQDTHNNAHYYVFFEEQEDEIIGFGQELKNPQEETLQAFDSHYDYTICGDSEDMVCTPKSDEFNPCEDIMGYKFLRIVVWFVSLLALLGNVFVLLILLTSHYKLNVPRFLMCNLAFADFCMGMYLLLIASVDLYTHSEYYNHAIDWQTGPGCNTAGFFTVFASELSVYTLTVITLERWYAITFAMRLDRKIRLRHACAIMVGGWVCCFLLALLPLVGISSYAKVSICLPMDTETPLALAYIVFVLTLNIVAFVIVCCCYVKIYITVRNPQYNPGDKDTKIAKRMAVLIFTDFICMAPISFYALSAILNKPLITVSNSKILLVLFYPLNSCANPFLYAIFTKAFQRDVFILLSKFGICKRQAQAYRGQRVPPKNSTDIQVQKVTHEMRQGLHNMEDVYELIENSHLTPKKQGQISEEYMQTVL
Chain of Retinoic acid receptor RXR-alpha (Homo sapiens) (P19793 whole entry, looked up): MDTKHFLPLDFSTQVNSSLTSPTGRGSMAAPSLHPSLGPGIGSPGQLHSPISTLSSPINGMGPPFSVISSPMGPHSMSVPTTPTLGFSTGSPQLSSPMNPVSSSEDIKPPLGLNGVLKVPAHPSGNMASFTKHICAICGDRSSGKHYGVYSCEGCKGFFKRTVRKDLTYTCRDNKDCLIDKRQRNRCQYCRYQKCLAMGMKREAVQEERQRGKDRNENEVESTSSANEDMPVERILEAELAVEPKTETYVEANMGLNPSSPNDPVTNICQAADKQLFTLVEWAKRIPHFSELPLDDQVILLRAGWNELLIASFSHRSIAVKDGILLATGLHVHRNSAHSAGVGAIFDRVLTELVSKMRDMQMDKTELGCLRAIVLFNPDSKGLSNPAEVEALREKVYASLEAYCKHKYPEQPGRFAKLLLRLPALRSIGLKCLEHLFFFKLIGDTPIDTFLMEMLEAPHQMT
Chain of Luciferin 4-monooxygenase (Photinus pyralis) (P08659 whole entry, looked up): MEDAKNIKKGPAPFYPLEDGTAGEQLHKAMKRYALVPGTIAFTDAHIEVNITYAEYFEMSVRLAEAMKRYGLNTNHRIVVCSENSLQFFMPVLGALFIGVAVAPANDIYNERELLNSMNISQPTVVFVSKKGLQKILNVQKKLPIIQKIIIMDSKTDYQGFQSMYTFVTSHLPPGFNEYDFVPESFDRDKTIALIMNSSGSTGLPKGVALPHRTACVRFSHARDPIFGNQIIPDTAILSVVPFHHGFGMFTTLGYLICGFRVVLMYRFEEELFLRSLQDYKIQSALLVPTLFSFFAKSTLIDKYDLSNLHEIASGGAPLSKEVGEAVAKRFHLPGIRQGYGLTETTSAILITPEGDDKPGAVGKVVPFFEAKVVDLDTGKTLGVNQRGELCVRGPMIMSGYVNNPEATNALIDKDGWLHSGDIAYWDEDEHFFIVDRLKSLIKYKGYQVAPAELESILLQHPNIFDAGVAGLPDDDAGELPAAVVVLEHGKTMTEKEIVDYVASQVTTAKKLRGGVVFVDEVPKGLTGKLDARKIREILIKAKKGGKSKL

SMILES | Potency [1] | outcome [2] | outcome [3] | Potency [4] | Potency [5] | Potency [6] | outcome [7] | Potency [8] | Potency [9] | Potency [10] | outcome [11] | Potency [12] | outcome [13] | outcome [14] | outcome [15] | outcome [16] | Potency [17] | Potency [18] | outcome [19] | Potency [20]
CCCCCCCCCOCC1CO1 (stereo unspecified) | inactive | inactive | inactive | inactive | inactive | inactive | inactive | inactive | inactive | inactive | inactive | inactive | inactive | inactive | inactive | inactive | inactive | inactive |  | 
O=C(O)c1ccccc1C(=O)OCc1ccccc1 | inactive | inactive | inactive | inactive | 48.6 µM (active) | inactive | inactive | inactive | inactive |  | inactive |  |  |  | inactive | inactive | inactive |  | inactive | 
CC(C)(c1ccc(Oc2ccc3c(c2)C(=O)OC3=O)cc1)c1ccc(Oc2ccc3c(c2)C(=O)OC3=O)cc1 | 13.7 µM (active) | inactive | inactive | inactive | inactive | inactive | inactive | inactive | inactive | inactive | inactive | inactive | inactive | inactive | inactive | inactive | inactive | inactive |  | 
CCCCC(CC)C(=O)OC(C)C (stereo unspecified) | inactive | inactive | inactive | inactive | inactive | inactive |  | inactive |  |  | inactive |  |  |  |  | inactive | inactive |  | inactive | inactive
O=S(=O)(O)c1cc(O)ccc1O | inactive | inactive | inactive | inactive | inactive | inactive |  | inactive |  |  | inactive |  |  | inactive | inactive |  |  | inactive |  | inactive
C=C(C)C(=O)OC | inactive | inactive | inactive | inactive | inactive | inactive | inactive | inactive | inactive | inactive | inactive | inactive | inactive | inactive |  | inactive | inactive | inactive |  | 
O=C(O)c1c(Cl)ccc(Cl)c1Cl | 15.5 µM (active) | inactive | inactive | inactive | inactive | inactive | inactive | inactive | inactive |  | inactive |  |  | inactive | inactive | inactive | inactive |  | inactive | 
CO/N=C(/C(=O)N[C@@H]1C(=O)N2C(C(=O)O)=C(Cn3nnc(C)n3)CS[C@H]12)c1csc(N)n1 | inactive | inactive | inactive | inactive | inactive | inactive |  | inactive |  |  | inactive |  |  | inactive |  | inactive | inactive |  | inactive | inactive
CC(C)CCO | inactive | inactive | inactive | inactive | inactive | inactive |  | inactive |  |  | inactive |  |  | inactive |  |  | inactive |  | inactive | inactive
CC(=O)N(CC(O)CO)c1c(I)c(C(=O)NCC(O)CO)c(I)c(C(=O)NCC(O)CO)c1I (stereo unspecified) | inactive | inactive | inactive | inactive | inactive | inactive | inactive | inactive |  |  | inactive |  |  |  | inactive | inactive | inactive |  | inactive | 
CCCCCCCCCCCCCC(=O)OC | inactive | inactive | inactive | inactive | inactive | inactive | inactive | inactive |  |  | inactive |  |  | inactive | inactive | inactive | inactive |  | inactive | 
COC(=O)CCC(=O)O | inactive | inactive | inactive | inactive | inactive | inactive | inactive | inactive |  |  | inactive |  |  | inactive | inactive | inactive | inactive |  | inactive | 
CCOC(=O)CC(CC(=O)OCC)(OC(C)=O)C(=O)OCC | inactive | inactive | inactive | inactive | inactive | inactive | inactive | inactive | inactive |  | inactive |  |  |  | inactive | inactive | inactive |  | inactive | 
C=CCOCC(O)CCl (stereo unspecified) | inactive | inactive | inactive | inactive | inactive | inactive | inactive | inactive |  |  | inactive |  |  |  | inactive | inactive | inactive |  |  | 
COc1cc([N+](=O)[O-])ccc1N | inactive | inactive | inactive | inactive | inactive | 24.3 µM (active) |  |  | inactive | inactive |  |  |  | inactive | inactive | inactive | inactive |  |  | inactive
